Source: PubChem BioAssay (NCATS)
Results filed as inconclusive are left out. A number with no mark means an inactive call. Calls of active or inactive are those of the source. Unless noted, calls come from the whole dose curve; as a rule, active = well fitted curve in the direction sought with a large enough effect; inconclusive = small, poorly fitted or top-dose-only effect, or another doubt; inactive = no such curve, though single readings can be large; an effect the other way counts as inactive or inconclusive.

Biological target: Aldehyde dehydrogenase, mitochondrial (Homo sapiens) (UniProt P05091)
Assay: qHTS for Inhibitors of the Aldehyde Dehydrogenase Family (ALDH2) Confirmatory screens (AID 2061303; active = well fitted inhibition curve with a large enough effect; title and protocol of this record describe different tests; note: nearly all actives have a fitted effect of over 45% in size; note: potency is the fitted concentration of half-maximal effect; for activity change, negative = inhibition: % is set by controls: 0 for no effect and ±100 for the full control effect)
Details: ALDH inhibition qHTS; series mostly up to 45.4 µM; activity change, negative = inhibition: at the top concentration
In the case of CC(C)(C)OC(=O)N1CCN(c2ccc(NCc3ccc(-c4ccc(C#N)cc4)o3)nc2)CC1, the Potency is reported as 0.447 µM (active). With CC(C)(C)OC(=O)N1CCC(c2ccc(NCc3ccc(-c4ccc(C#N)cc4)o3)cc2)CC1 the Potency was 0.112 µM (active). For O=C(O)CN(CCOCCOCCN(CC(=O)O)CC(=O)O)CC(=O)O, the “activity change, negative = inhibition” value was -7.79%. With Cc1ccc(S(=O)(=O)NC(=O)NN2CCCCCC2)cc1 the “activity change, negative = inhibition” value was -2.41%. For CN1Cc2sccc2C(c2ccc(O)c(O)c2)C1 (centres undefined), the “activity change, negative = inhibition” value was -15.8%. With CC(C)(C)OC(=O)N1CCN(c2cnc(NCc3ccc(-c4ccc(C#N)cc4)o3)cn2)CC1 the Potency was 0.355 µM (active). For O=C1CCc2cc(OCCCCc3nnnn3C3CCCCC3)ccc2N1, the Potency was 0.631 µM (active). With CC(C)(C)OC(=O)N1CCN(c2ccc(NCc3ccc(-c4ccc(C#N)cc4)o3)cn2)CC1 the Potency was 0.0357 µM (active). For O=C(O)/C=C/c1ccc(O)c(O)c1, the “activity change, negative = inhibition” value was -10.5%.

System: not listed separately
Assay: qHTS for Inhibitors of the Aldehyde Dehydrogenase Family (ALDH1A2, ALDH1A3, ALDH2, ALDH3A1) (AID 2061307); note: nearly all actives have a fitted effect of over 50% in size; for Potency: test system not described further here; potency is the fitted concentration of half-maximal effect; for activity change, negative = inhibition: % is set by controls: 0 for no effect and ±100 for the full control effect
Details: ALDH inhibition qHTS; series mostly up to 50.3 µM; activity change, negative = inhibition: at the top concentration
For CC(C)(C)OC(=O)N1CCN(c2ccc(NCc3ccc(-c4ccc(C#N)cc4)o3)nc2)CC1, the Potency was 15.8 µM (active). With CC(C)(C)OC(=O)N1CCC(c2ccc(NCc3ccc(-c4ccc(C#N)cc4)o3)cc2)CC1 the Potency was 0.896 µM (active). For O=C(O)CN(CCOCCOCCN(CC(=O)O)CC(=O)O)CC(=O)O, the “activity change, negative = inhibition” value was 4.14%. In the case of CN1Cc2sccc2C(c2ccc(O)c(O)c2)C1 (centres undefined), the “activity change, negative = inhibition” value is reported as -8.66%. In the case of CC(C)(C)OC(=O)N1CCN(c2cnc(NCc3ccc(-c4ccc(C#N)cc4)o3)cn2)CC1, the Potency is reported as 3.18 µM (active). For CC(C)(C)OC(=O)N1CCN(c2ccc(NCc3ccc(-c4ccc(C#N)cc4)o3)cn2)CC1, the Potency was 6.31 µM (active). For O=C(O)/C=C/c1ccc(O)c(O)c1, the “activity change, negative = inhibition” value was 2.07%.

Biological target: Aldehyde dehydrogenase, mitochondrial (Homo sapiens) (UniProt P05091)
Assay: qHTS for Inhibitors of the Aldehyde Dehydrogenase Family (ALDH2) Primary screen (AID 2061308);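 note: plate controls were vehicle for no effect and reference inhibitor for full effect; nearly all actives have a fitted effect of over 55% in size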
Details: ALDH2 enzyme inhibition qHTS, 1536-well; series mostly up to 56 µM; activity change, negative = inhibition: at the top concentration
Compound CCN(CC)CCCC(C)Nc1ccnc2cc(Cl)ccc12 (centres undefined) has an activity change, negative = inhibition of 0.897% [at 11.2 µM]. In the case of Clc1ccc2c(c1)C(N1CCNCC1)=Nc1ccccc1O2, the “activity change, negative = inhibition” value is reported as 10.6%. For CC(C)c1c(C(=O)Nc2ccccc2)c(-c2ccccc2)c(-c2ccc(F)cc2)n1CC[C@@H](O)C[C@@H](O)CC(=O)O, the “activity change, negative = inhibition” value was 5.68% [at 16.9 µM]. For Cc1ccc(-c2cc(C(F)(F)F)nn2-c2ccc(S(N)(=O)=O)cc2)cc1, the “activity change, negative = inhibition” value was -6.3%. For CC(=O)O[C@]1(C(C)=O)CC[C@H]2[C@@H]3C=C(Cl)C4=CC(=O)[C@@H]5C[C@@H]5[C@]4(C)[C@H]3CC[C@@]21C, the “activity change, negative = inhibition” value was 3.12%.

Biological target: Retinaldehyde dehydrogenase 3 (Homo sapiens) (UniProt P47895)
Assay: qHTS for Inhibitors of the Aldehyde Dehydrogenase Family (ALDH1A3) Confirmatory screens (AID 2061311); note: nearly all actives have a fitted effect of over 60% in size; note: potency is the fitted concentration of half-maximal effect; for activity change, negative = inhibition: % is set by controls: 0 for no effect and ±100 for the full control effect
Details: ALDH inhibition qHTS; series mostly up to 46 µM; activity change, negative = inhibition: at the top concentration
For CC(C)(C)OC(=O)N1CCC(c2ccc(NCc3ccc(-c4ccc(C#N)cc4)o3)cc2)CC1, the Potency was 3.16 µM (active). For O=C(O)CN(CCOCCOCCN(CC(=O)O)CC(=O)O)CC(=O)O, the “activity change, negative = inhibition” value was -4.3%. In the case of Cc1ccc(S(=O)(=O)NC(=O)NN2CCCCCC2)cc1, the “activity change, negative = inhibition” value is reported as -11.1%. For CC(C)(C)OC(=O)N1CCN(c2cnc(NCc3ccc(-c4ccc(C#N)cc4)o3)cn2)CC1, the Potency was 11.3 µM (active). For O=C1CCc2cc(OCCCCc3nnnn3C3CCCCC3)ccc2N1, the Potency was 0.631 µM (active). With CC(C)(C)OC(=O)N1CCN(c2ccc(NCc3ccc(-c4ccc(C#N)cc4)o3)cn2)CC1 the Potency was 7.08 µM (active). With O=C(O)/C=C/c1ccc(O)c(O)c1 the “activity change, negative = inhibition” value was -4.07%.

Biological target: Retinaldehyde dehydrogenase 3 (Homo sapiens) (UniProt P47895)
Assay: qHTS for Inhibitors of the Aldehyde Dehydrogenase Family (ALDH1A3) Validation screen (AID 2061312); note: % is set by controls: 0 for no effect and ±100 for the full control effect; nearly all actives have a fitted effect of over 45% in size
Details: ALDH1A3 enzyme inhibition qHTS validation, fluorescence; series mostly up to 84.7 µM; activity change, negative = inhibition: at the top concentration
In the case of CC(C)NCC(O)COc1cccc2ccccc12 (centres undefined), the “activity change, negative = inhibition” value is reported as 12.2% [at 42.4 µM]. In the case of O=C1NC(O)=NC1(c1ccccc1)c1ccccc1, the “activity change, negative = inhibition” value is reported as 31.1% [at 42.4 µM]. For CNCCC(Oc1ccc(C(F)(F)F)cc1)c1ccccc1 (centres undefined), the “activity change, negative = inhibition” value was -2.05% [at 42.4 µM]. In the case of O=C1NCc2c1c1c3ccccc3[nH]c1c1[nH]c3ccccc3c21, the “activity change, negative = inhibition” value is reported as -13.4% [at 42.4 µM]. With CCN(CC)CCCC(C)Nc1ccnc2cc(Cl)ccc12 (centres undefined) the “activity change, negative = inhibition” value was 9.16% [at 42.4 µM]. In the case of NC(=O)N1c2ccccc2C=Cc2ccccc21, the “activity change, negative = inhibition” value is reported as 2.83% [at 42.4 µM]. In the case of O=C(O)c1cccnc1Nc1cccc(C(F)(F)F)c1, the “activity change, negative = inhibition” value is reported as 18.9% [at 42.4 µM]. For CCN(CC)CC#CCOC(=O)C(O)(c1ccccc1)C1CCCCC1 (centres undefined), the “activity change, negative = inhibition” value was -12.3% [at 42.4 µM]. For O=Nc1c(-c2c(O)[nH]c3ccccc23)[nH]c2ccccc12, the “activity change, negative = inhibition” value was -10.5% [at 42.4 µM]. In the case of CC(N=C(NC#N)Nc1ccncc1)C(C)(C)C (centres undefined), the “activity change, negative = inhibition” value is reported as 23.4% [at 42.4 µM]. In the case of Cc1cn([C@H]2CC(N=[N+]=[N-])[C@@H](CO)O2)c(=O)[nH]c1=O (some centres undefined), the “activity change, negative = inhibition” value is reported as 13.9% [at 42.4 µM]. With NCC(O)c1ccc(O)c(O)c1 (centres undefined) the “activity change, negative = inhibition” value was -20.1% [at 42.4 µM]. For CC(N)=O, the “activity change, negative = inhibition” value was 17.7% [at 42.4 µM]. In the case of CCC(CO)Nc1nc(NCc2ccccc2)c2ncn(C(C)C)c2n1 (centres undefined), the “activity change, negative = inhibition” value is reported as 37.3% [at 42.4 µM]. For C[C@H](NC(CCc1ccccc1)C(=O)O)C(=O)N1CCC[C@H]1C(=O)O (some centres undefined), the “activity change, negative = inhibition” value was -16.8% [at 42.4 µM]. For Clc1ccc2c(c1)C(N1CCNCC1)=Nc1ccccc1O2, the Potency was “inactive”. For CC(C)c1c(C(=O)Nc2ccccc2)c(-c2ccccc2)c(-c2ccc(F)cc2)n1CC[C@@H](O)C[C@@H](O)CC(=O)O, the “activity change, negative = inhibition” value was 6.01% [at 42.4 µM]. With Cc1ccc(-c2cc(C(F)(F)F)nn2-c2ccc(S(N)(=O)=O)cc2)cc1 the “activity change, negative = inhibition” value was 27.2% [at 42.4 µM]. For N=C(N)c1ccc(OCCCCCOc2ccc(C(=N)N)cc2)cc1 (tested in a mixture with another compound), the “activity change, negative = inhibition” value was 2.84% [at 42.4 µM]. For O=C1CC2(CCCC2)CC(=O)N1CCCCN1CCN(c2ncccn2)CC1, the “activity change, negative = inhibition” value was -21.5% [at 42.4 µM]. For Cc1ccccc1/C=C/C1=NCCN1, the “activity change, negative = inhibition” value was -15.2% [at 42.4 µM]. For Nc1nc(OCC2CCCCC2)c2[nH]cnc2n1, the “activity change, negative = inhibition” value was 27.5% [at 42.4 µM]. For CCCCOC(=O)NS(=O)(=O)c1sc(CC(C)C)cc1-c1ccc(Cn2c(CC)nc3c(C)cc(C)nc32)cc1, the “activity change, negative = inhibition” value was 29.9% [at 42.4 µM]. For CC(=O)[C@@]1(O)CC[C@H]2[C@@H]3CCC4=CC(=O)CC[C@]4(C)[C@H]3CC[C@@]21C, the “activity change, negative = inhibition” value was 17.1% [at 42.4 µM]. For COc1cc(OC)c(/C=C2/C(=O)Nc3ccccc32)c(OC)c1, the “activity change, negative = inhibition” value was 10.2% [at 42.4 µM]. For NC(N)=NCCCCN=C(N)N, the “activity change, negative = inhibition” value was -6.69% [at 42.4 µM]. With OC(CCN1CCCCC1)(c1ccccc1)C1CCCCC1 (centres undefined) the “activity change, negative = inhibition” value was 1.44% [at 42.4 µM]. In the case of c1ccc2c(c1)CCCC2C1=NCCN1 (centres undefined), the “activity change, negative = inhibition” value is reported as 7.75% [at 42.4 µM]. With CC(=O)O[C@]1(C(C)=O)CC[C@H]2[C@@H]3C=C(Cl)C4=CC(=O)[C@@H]5C[C@@H]5[C@]4(C)[C@H]3CC[C@@]21C the Potency was “inactive”. With C[C@@H]1C(=O)NC2=Nc3cccc(Cl)c3CN21 the “activity change, negative = inhibition” value was 23.4% [at 42.4 µM]. For NCC(O)C1CCCCCCC1 (centres undefined), the “activity change, negative = inhibition” value was 7.8% [at 42.4 µM].
